# Test results reported in PubChem BioAssay (NCI).
# About 79,000 compounds went through this panel and 15% of them were active in at least one assay; those are over-represented in the sample as a whole. Values without a mark were called inactive. The source made the active and inactive calls. Cut-off read from the data, not from the text of the source: active = growth inhibition above about 70%; inactive = the rest.
# Tests used:
# [1] = NCI Yeast Anticancer Drug Screen. Data for the rad52 strain (AID 147);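 note: 0% = growth of vehicle-treated control cultures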; conditions: S. cerevisiae rad52 mutant growth inhibition, stronger effect = higher value
# Method in brief: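 DNA repair-defective yeast; compound exposure; growth scored against vehicle controls.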
# [2] = NCI Yeast Anticancer Drug Screen. Data for the wt1 strain (AID 149);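 note: 0% = growth of vehicle-treated wt1 cultures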; conditions: S. cerevisiae wt1 strain (SPY 50644) growth inhibition, stronger effect = higher value
# Method in brief: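 The wt1 strain was treated with compounds, and growth was compared with vehicle-treated cultures to give inhibition.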
# [3] = NCI Yeast Anticancer Drug Screen. Data for the rad50EPP+ strain (AID 151);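 note: 0% = growth of vehicle-treated control cultures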; conditions: S. cerevisiae rad50 mutant strain, stronger effect = higher value
# Method in brief: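 rad50EPP+ yeast treated with test compounds. Readout: growth vs vehicle control.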
# [4] = NCI Yeast Anticancer Drug Screen. Data for the mgt1 strain (AID 153); conditions: S. cerevisiae mgt1 mutant growth inhibition, stronger effect = higher value
# Method in brief: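 Growth inhibition relative to vehicle controls was scored for the mgt1 yeast strain after compound exposure.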
# [5] = NCI Yeast Anticancer Drug Screen. Data for the rad50 strain (AID 155);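 note: 0% = growth of vehicle-only cultures of the same strain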; conditions: S. cerevisiae rad50 strain growth inhibition, stronger effect = higher value
# Method in brief: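 Cells are treated with compound, grown, and their growth is then scored against vehicle-only cultures of the same repair-deficient yeast strain.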
# [6] = NCI Yeast Anticancer Drug Screen. Data for the mec2-1 strain (AID 157); conditions: S. cerevisiae mec2-1 strain, stronger effect = higher value
# Method in brief: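 Growth inhibition is read against vehicle-treated controls after compound exposure of the mec2-1 yeast strain, which is defective in DNA damage repair or cell cycle control.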
# [7] = NCI Yeast Anticancer Drug Screen. Data for the rad14 strain (AID 159);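 note: 0% = growth of vehicle-treated control cultures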; conditions: S. cerevisiae rad14 strain growth inhibition, stronger effect = higher value
# Method in brief: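 Readout: yeast growth inhibition, referenced to vehicle-only cultures. Strain bears a defined alteration in DNA damage repair.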
# [8] = NCI Yeast Anticancer Drug Screen. Data for the sgs1 mgt1 strain (AID 161);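 note: 0% = growth of cultures given vehicle only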; conditions: S. cerevisiae sgs1 mgt1 strain, stronger effect = higher value
# Method in brief: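 Compounds are added to genetically altered yeast, and growth is compared with cultures given vehicle alone to give percent inhibition.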
# [9] = NCI Yeast Anticancer Drug Screen. Data for the CLN2oe strain (AID 163);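 note: 0% = growth of vehicle-only control cultures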; conditions: S. cerevisiae CLN2oe strain, stronger effect = higher value
# Method in brief: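 Compound-treated yeast; growth vs vehicle ctrl = % inhibition. Genetically altered strain (cell-cycle control).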
# [10] = NCI Yeast Anticancer Drug Screen. Data for the cln2 rad14 strain (AID 165);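 note: 0% = growth equal to vehicle treated cultures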; conditions: S. cerevisiae cln2 rad14 strain, stronger effect = higher value
# Method in brief: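 Growth inhibition, relative to vehicle-treated controls, is the read-out. The test organism is a yeast strain with defined genetic alterations, cln2 rad14.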
# [11] = NCI Yeast Anticancer Drug Screen. Data for the bub3 strain (AID 167); conditions: S. cerevisiae bub3 mutant strain, stronger effect = higher value
# Method in brief: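 Part of a panel of yeast mutants defective in DNA damage repair or cell cycle regulation. Each strain is grown with compound, and inhibition is calculated relative to solvent-treated cultures.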
# [12] = NCI Yeast Anticancer Drug Screen. Data for the wt2 strain (AID 169);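 note: 0% = growth of vehicle-treated yeast cultures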; conditions: S. cerevisiae wt2 strain growth inhibition, stronger effect = higher value
# Method in brief: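 Compound exposure of yeast; growth compared with vehicle controls; inhibition reported.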
# [13] = NCI Yeast Anticancer Drug Screen. Data for the mlh1 strain (AID 171);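 note: 0% = growth of vehicle-treated control cultures of the same strain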; conditions: S. cerevisiae mlh1 strain growth inhibition, stronger effect = higher value
# Method in brief: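 Compounds are applied to a genetically altered yeast strain, and its growth is compared with that of vehicle-treated cultures to give percent inhibition.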
# [14] = NCI Yeast Anticancer Drug Screen. Data for the sgs1 strain (AID 173);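 note: 0% = growth of vehicle-only control cultures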; conditions: S. cerevisiae sgs1 mutant, stronger effect = higher value
# Method in brief: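 Compounds applied to genetically altered yeast; growth compared with vehicle-treated cultures to give % inhibition.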
# [15] = NCI Yeast Anticancer Drug Screen. Data for the mlh1 rad18 strain (AID 175); conditions: S. cerevisiae mlh1 rad18 strain growth inhibition, stronger effect = higher value
# Method in brief: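 Cells of a genetically altered yeast strain, deficient in DNA damage repair, were treated with compound. Their growth was then compared with that of vehicle-treated cultures to give inhibition.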
# [16] = NCI Yeast Anticancer Drug Screen. Data for the rad18 strain (AID 177); conditions: S. cerevisiae rad18 mutant growth inhibition, stronger effect = higher value
# Method in brief: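 Compounds are applied to a repair-deficient yeast strain, and growth is compared with that of vehicle-treated cultures to give percent inhibition.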
# [17] = at 5.0 µM (retest, dose inferred, filed as 0.5)
# [18] = at 50.0 µM (retest, dose inferred, filed as 5.0)
smiles,measurement,setting,value
CN1CCN(C(=O)c2cccc3cccc(C(=O)O)c23)CC1,growth inhibition,[1]; at 1.2 µM,11%
same,growth inhibition,[1]; at 3.7 µM,10%
same,growth inhibition,[1]; at 11.0 µM,7%
same,growth inhibition,[1]; at 33.0 µM,38%
same,growth inhibition,[1]; at 100.0 µM,97% (active)
same,growth inhibition,[2]; at 1.2 µM,6%
same,growth inhibition,[2]; at 3.7 µM,9%
same,growth inhibition,[2]; at 11.0 µM,11%
same,growth inhibition,[2]; at 33.0 µM,12%
same,growth inhibition,[2]; at 100.0 µM,33%
same,growth inhibition,[3]; at 1.2 µM,15%
same,growth inhibition,[3]; at 3.7 µM,12%
same,growth inhibition,[3]; at 11.0 µM,10%
same,growth inhibition,[3]; at 33.0 µM,36%
same,growth inhibition,[3]; at 100.0 µM,72% (active)
same,growth inhibition,[4]; at 1.2 µM,4%
same,growth inhibition,[4]; at 3.7 µM,12%
same,growth inhibition,[4]; at 11.0 µM,11%
same,growth inhibition,[4]; at 33.0 µM,23%
same,growth inhibition,[4]; at 100.0 µM,99% (active)
same,growth inhibition,[5]; at 1.2 µM,9%
same,growth inhibition,[5]; at 3.7 µM,9%
same,growth inhibition,[5]; [17],-12%
same,growth inhibition,[5]; at 11.0 µM,8%
same,growth inhibition,[5]; at 33.0 µM,61%
same,growth inhibition,[5]; [18],84% (active)
same,growth inhibition,[5]; at 50.0 µM,85% (active)
same,growth inhibition,[5]; at 100.0 µM,99% (active)
same,growth inhibition,[6]; at 1.2 µM,10%
same,growth inhibition,[6]; at 3.7 µM,12%
same,growth inhibition,[6]; [17],-19%
same,growth inhibition,[6]; at 11.0 µM,13%
same,growth inhibition,[6]; at 33.0 µM,23%
same,growth inhibition,[6]; [18],1%
same,growth inhibition,[6]; at 50.0 µM,97.7% (active)
same,growth inhibition,[6]; at 100.0 µM,99% (active)
same,growth inhibition,[7]; at 1.2 µM,12%
same,growth inhibition,[7]; at 3.7 µM,11%
same,growth inhibition,[7]; at 11.0 µM,14%
same,growth inhibition,[7]; at 33.0 µM,32%
same,growth inhibition,[7]; at 100.0 µM,98% (active)
same,growth inhibition,[8]; [17],-14%
same,growth inhibition,[8]; [18],88% (active)
same,growth inhibition,[8]; at 50.0 µM,77.6% (active)
same,growth inhibition,[9]; at 1.2 µM,13%
same,growth inhibition,[9]; at 3.7 µM,15%
same,growth inhibition,[9]; at 11.0 µM,14%
same,growth inhibition,[9]; at 33.0 µM,32%
same,growth inhibition,[9]; at 100.0 µM,97% (active)
same,growth inhibition,[10]; [17],-10%
same,growth inhibition,[10]; [18],6%
same,growth inhibition,[10]; at 50.0 µM,38.6%
same,growth inhibition,[11]; at 1.2 µM,12%
same,growth inhibition,[11]; at 3.7 µM,15%
same,growth inhibition,[11]; [17],25%
same,growth inhibition,[11]; at 11.0 µM,16%
same,growth inhibition,[11]; at 33.0 µM,33%
same,growth inhibition,[11]; [18],89% (active)
same,growth inhibition,[11]; at 50.0 µM,51.8%
same,growth inhibition,[11]; at 100.0 µM,97% (active)
same,growth inhibition,[12]; at 1.2 µM,-6%
same,growth inhibition,[12]; at 3.7 µM,-4%
same,growth inhibition,[12]; at 11.0 µM,-7%
same,growth inhibition,[12]; at 33.0 µM,-8%
same,growth inhibition,[12]; at 100.0 µM,98% (active)
same,growth inhibition,[13]; at 1.2 µM,8%
same,growth inhibition,[13]; at 3.7 µM,9%
same,growth inhibition,[13]; at 11.0 µM,10%
same,growth inhibition,[13]; at 33.0 µM,29%
same,growth inhibition,[13]; at 100.0 µM,100% (active)
same,growth inhibition,[14]; at 1.2 µM,-14%
same,growth inhibition,[14]; at 3.7 µM,-21%
same,growth inhibition,[14]; at 11.0 µM,-13%
same,growth inhibition,[14]; at 33.0 µM,16%
same,growth inhibition,[14]; at 100.0 µM,100% (active)
same,growth inhibition,[15]; [17],-30%
same,growth inhibition,[15]; [18],99% (active)
same,growth inhibition,[15]; at 50.0 µM,9.9%
same,growth inhibition,[16]; at 1.2 µM,11%
same,growth inhibition,[16]; at 3.7 µM,11%
same,growth inhibition,[16]; at 11.0 µM,13%
same,growth inhibition,[16]; at 33.0 µM,33%
same,growth inhibition,[16]; at 100.0 µM,99% (active)
N#Cc1nc(Nc2ccc(Cl)cc2)sc1N,growth inhibition,[1]; at 1.2 µM,-33%
same,growth inhibition,[1]; at 3.7 µM,-29%
same,growth inhibition,[1]; at 11.0 µM,-25%
same,growth inhibition,[1]; at 33.0 µM,32%
same,growth inhibition,[1]; at 100.0 µM,80% (active)
same,growth inhibition,[2]; at 1.2 µM,-6%
same,growth inhibition,[2]; at 3.7 µM,-4%
same,growth inhibition,[2]; at 11.0 µM,-16%
same,growth inhibition,[2]; at 33.0 µM,41%
same,growth inhibition,[2]; at 100.0 µM,73% (active)
same,growth inhibition,[3]; at 1.2 µM,-36%
same,growth inhibition,[3]; at 3.7 µM,-27%
same,growth inhibition,[3]; at 11.0 µM,-17%
same,growth inhibition,[3]; at 33.0 µM,-1%
same,growth inhibition,[3]; at 100.0 µM,36%
same,growth inhibition,[4]; at 1.2 µM,-6%
same,growth inhibition,[4]; at 3.7 µM,-10%
same,growth inhibition,[4]; at 11.0 µM,1%
same,growth inhibition,[4]; at 33.0 µM,80% (active)
same,growth inhibition,[4]; at 100.0 µM,94% (active)
same,growth inhibition,[5]; at 1.2 µM,-4%
same,growth inhibition,[5]; at 3.7 µM,-9%
same,growth inhibition,[5]; [17],18%
same,growth inhibition,[5]; at 11.0 µM,-1%
same,growth inhibition,[5]; at 33.0 µM,27%
same,growth inhibition,[5]; [18],-8%
same,growth inhibition,[5]; at 50.0 µM,89.2% (active)
same,growth inhibition,[5]; at 100.0 µM,61%
same,growth inhibition,[6]; at 1.2 µM,-37%
same,growth inhibition,[6]; at 3.7 µM,-8%
same,growth inhibition,[6]; [17],8%
same,growth inhibition,[6]; at 11.0 µM,-15%
same,growth inhibition,[6]; at 33.0 µM,19%
same,growth inhibition,[6]; [18],53%
same,growth inhibition,[6]; at 50.0 µM,36.1%
same,growth inhibition,[6]; at 100.0 µM,42%
same,growth inhibition,[7]; at 1.2 µM,-31%
same,growth inhibition,[7]; at 3.7 µM,-19%
same,growth inhibition,[7]; at 11.0 µM,-16%
same,growth inhibition,[7]; at 33.0 µM,34%
same,growth inhibition,[7]; at 100.0 µM,91% (active)
same,growth inhibition,[8]; [17],9%
same,growth inhibition,[8]; [18],30%
same,growth inhibition,[8]; at 50.0 µM,76.2% (active)
same,growth inhibition,[9]; at 1.2 µM,25%
same,growth inhibition,[9]; at 3.7 µM,20%
same,growth inhibition,[9]; at 11.0 µM,27%
same,growth inhibition,[9]; at 33.0 µM,58%
same,growth inhibition,[9]; at 100.0 µM,44%
same,growth inhibition,[10]; [17],39%
same,growth inhibition,[10]; [18],92% (active)
same,growth inhibition,[10]; at 50.0 µM,84.6% (active)
same,growth inhibition,[11]; at 1.2 µM,18%
same,growth inhibition,[11]; at 3.7 µM,23%
same,growth inhibition,[11]; [17],10%
same,growth inhibition,[11]; at 11.0 µM,17%
same,growth inhibition,[11]; at 33.0 µM,32%
same,growth inhibition,[11]; [18],70% (active)
same,growth inhibition,[11]; at 50.0 µM,86% (active)
same,growth inhibition,[11]; at 100.0 µM,94% (active)
same,growth inhibition,[12]; at 1.2 µM,-20%
same,growth inhibition,[12]; at 3.7 µM,-36%
same,growth inhibition,[12]; at 11.0 µM,-20%
same,growth inhibition,[12]; at 33.0 µM,81% (active)
same,growth inhibition,[12]; at 100.0 µM,84% (active)
same,growth inhibition,[13]; at 1.2 µM,1%
same,growth inhibition,[13]; at 3.7 µM,27%
same,growth inhibition,[13]; at 11.0 µM,21%
same,growth inhibition,[13]; at 33.0 µM,64%
same,growth inhibition,[13]; at 100.0 µM,94% (active)
same,growth inhibition,[14]; at 1.2 µM,-20%
same,growth inhibition,[14]; at 3.7 µM,-13%
same,growth inhibition,[14]; at 11.0 µM,-2%
same,growth inhibition,[14]; at 33.0 µM,-1%
same,growth inhibition,[14]; at 100.0 µM,40%
same,growth inhibition,[15]; [17],-29%
same,growth inhibition,[15]; [18],-24%
same,growth inhibition,[15]; at 50.0 µM,49.9%
same,growth inhibition,[16]; at 1.2 µM,-17%
same,growth inhibition,[16]; at 3.7 µM,-17%
same,growth inhibition,[16]; at 11.0 µM,-3%
same,growth inhibition,[16]; at 33.0 µM,44%
same,growth inhibition,[16]; at 100.0 µM,91% (active)
